About 1,400 (0.39%) of roughly 360,000 compounds were called active.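 Rule for the calls: active = activation above its plate's cutoff, the mean activation of sample wells plus 3 SD; inactive = the rest.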 Shown is part of a subset that was picked to be rich in actives.

For the experiment, the target named is Muscarinic acetylcholine receptor M4 (Homo sapiens) (UniProt P08173). Nature of the experiment: CHRM4 PAMs potentiating acetylcholine calcium signal – CHO-K1 cells, Fluo-8 calcium fluorescence, primary screen (AID 624126). To be noted: CHO-K1 hM4/Gqi5, Fluo-8 calcium fluorescence, ACh EC20; at 3 µM; active compounds read high; 0% = ACh EC20, 100% = maximal ACh.
Muscarinic acetylcholine receptor M4 (Homo sapiens), sequence (P08173 whole entry, looked up): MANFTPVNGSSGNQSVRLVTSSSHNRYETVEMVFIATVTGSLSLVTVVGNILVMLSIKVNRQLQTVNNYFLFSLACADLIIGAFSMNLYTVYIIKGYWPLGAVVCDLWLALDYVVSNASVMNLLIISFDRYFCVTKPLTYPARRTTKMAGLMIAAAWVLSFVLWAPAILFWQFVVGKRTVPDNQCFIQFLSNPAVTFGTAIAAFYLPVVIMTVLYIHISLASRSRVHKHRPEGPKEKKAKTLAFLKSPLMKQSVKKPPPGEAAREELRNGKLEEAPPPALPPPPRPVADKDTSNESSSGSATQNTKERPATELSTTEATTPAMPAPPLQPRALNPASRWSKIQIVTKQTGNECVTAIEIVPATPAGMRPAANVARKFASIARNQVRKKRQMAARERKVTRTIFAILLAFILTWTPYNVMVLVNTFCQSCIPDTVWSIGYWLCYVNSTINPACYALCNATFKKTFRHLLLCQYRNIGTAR
Take `NS(=O)(=O)c1cccnc1Nc1cccc(Cl)c1`: the activation was 24.9% (active).
In the case of `CCC(C)N(C(=O)CSc1ncnc2c1cnn2-c1ccccc1)C1CCS(=O)(=O)C1` (stereo not given), the activation was -4.86% (inactive).
On to `OCCCNc1nccc(-c2cc(Nc3cccc(Cl)c3)ncn2)n1`, for which the activation is 4.57% (inactive).
With `O=C1c2ccccc2NC(c2ccccn2)N1NS(=O)(=O)c1ccccc1` (stereo not given) the figure was 16.5% (inactive); with `COc1ccc(C(C(=O)NCC2CCCO2)N(C(=O)Cn2nnc3ccccc32)c2ccc(NC(C)=O)cc2)cc1OC` (stereo not given), 6.34% (inactive); with `CCOc1ccc(/C=C/C(=O)N(CC)CC(=O)NCc2cccs2)cc1OC`, -5.1% (inactive).
As to `CC(=O)n1cc([C@@H]2C=C(C(=O)N3CCN(Cc4ccc5c(c4)OCO5)CC3)O[C@H](OCc3ccc(CO)cc3)C2)c2ccccc21`, the activation is -4.81% (inactive).
With `Cc1ccccc1C(=O)NNC(=O)CN1C(=O)c2ccccc2C1=O` the figure was 9.49% (inactive); with `COc1ccc(-n2c(SCC(=O)NCc3ccco3)nnc2-c2c[nH]c3ccccc23)cc1`, -1.54% (inactive).
With `Cc1ccc2nc(-c3ccncc3)cc(C(=O)Nc3ccncc3)c2c1` the figure was 20.7% (active).
As to `COc1ccc(CC(=O)N2N=C(C)CC2(O)C(F)(F)F)cc1` (stereo not given), the activation is 24% (active).
With `CC(C#N)(NC(=O)CN1CCN(S(=O)(=O)c2cc(C(F)(F)F)ccc2Cl)CC1)C1CC1` (stereo not given) the figure was 0.11% (inactive).
With `O=C(Cc1ccc(S(=O)(=O)N2CCOCC2)s1)Nc1ccc(Br)c(C(F)(F)F)c1` the figure was -10.2% (inactive); with `O=C1CCCCC1Sc1ccc(Cl)cc1[N+](=O)[O-]` (stereo not given), -0.97% (inactive); with `Cc1cc(C)nc(NC(=O)c2cccc([N+](=O)[O-])c2)c1`, 31.6% (active).
Under `O=C(Nc1ccccc1-c1ccccc1)c1ccccc1[N+](=O)[O-]` stands -0.05% (inactive); under `COc1ccc(CSc2nnnn2-c2ccc(O)cc2)cc1F`, -3.48% (inactive).
For the molecule `COc1ccc(OC)c(S(=O)(=O)N2CCCC(C(=O)N3CCC(C(N)=O)CC3)C2)c1` (stereo not given), the activation was 6.48% (inactive).
As to `Cc1ccccc1CCNC(=O)C1CCC(=O)N(Cc2ccc(Cl)cc2)C1` (stereo not given), the activation was -4.94% (inactive).
Regarding `O=C(CSc1nnc(-c2c[nH]c3ccccc23)n1-c1ccc(F)cc1)NCc1ccco1`, the activation was 32.8% (active).
For `CC(=O)Oc1ccc(NC(=O)CCC2CCCCC2)c(C(=O)O)c1`, the activation was 4.74% (inactive).
`COc1ccc(-c2c(NC(=O)c3ccco3)oc3ccc(Cl)cc3c2=O)cc1`: the activation is 11.2% (inactive).
Regarding `Cc1ccc(SCC2=NNC(=O)C2)cc1`, the activation was -0.52% (inactive).
With `CCc1noc(C)c1C(=O)N1CCCC(N2CCN(c3ccc(F)cc3)CC2)C1` (stereo not given) the figure was 20% (active).
Regarding `CN(CC(=O)Nc1c(Cl)cccc1Cl)C(=O)c1ccncc1`, the activation is 0.17% (inactive).
On to `c1ccc2c(c1)OCC(c1nn3cnnc3s1)O2` (stereo not given), for which the activation was 13.1% (inactive).
Consider `CCOC(=O)[C@]12CCCC=C1N(Cc1ccc3c(c1)OCO3)C(=O)[C@H](CC(=O)N1CCN(C(=O)c3ccco3)CC1)C2`, for which the activation was 13.2% (inactive).
As to `COCCn1c(SCC(=O)Nc2ccccc2F)nc2c(c1=O)SCC2`, the activation is 1.76% (inactive).
With `CCCC[C@@H]1CN=C(N)N1CCc1cc(C(F)(F)F)cc(C(F)(F)F)c1` the figure was -12.2% (inactive); with `CCOC(=O)c1cc(C(C)C)sc1NC(=O)COC(=O)c1nccnc1N`, 17% (inactive); with `CCOC(=O)c1c(NC(=O)C2CC=CCC2C(=O)O)sc(C)c1CC` (stereo not given), 0.65% (inactive).
As for `Cc1cccc(C)c1-n1nnnc1C1(C)CCC(=O)N1CCOc1ccccc1` (stereo not given), the activation was 6% (inactive).
Take `Cc1ccccc1NC(=O)NC1(C(=O)N2CCCC2)CCCCC1`: the activation is 9.77% (inactive).
With `COC(=O)c1scc(S(=O)(=O)C(C)(C)C)c1-n1cccc1`, the activation is -11.5% (inactive).
Under `CCn1c(SCC(=O)Nc2cc(C)ccc2C)nnc1-c1cnccn1` stands 35.7% (active); under `CCOc1ccc(NC(=O)CSc2nc3ccccc3c(=O)n2Cc2cccs2)cc1`, -2.3% (inactive).
Under `CCc1ccc(NC(=O)CSc2nnc(-c3cnccn3)n2Cc2ccco2)cc1` stands -2.71% (inactive).
With `CC1=C(C(=O)N2CCOCC2)CC(CC(=O)NCc2cccc3ccccc23)C(=O)N1CCC1=CCCCC1` (stereo not given) the figure was 0.96% (inactive).
With `COC(=O)c1ccccc1NC(=O)Cn1nc(C(F)(F)F)c2c1CCC2`, the activation was -1.81% (inactive).
For the molecule `Cc1csc(SCC(=O)N(c2ccccc2)C(C)C)n1`, the activation is 1.05% (inactive).
As for `COc1ccccc1Nc1ncc(C(C)=O)c(C)n1`, the activation was 2.09% (inactive).
With `Cc1cccc(N(C(=O)c2ccc(CN3CCOCC3)o2)C(C(=O)NC2CCCCC2)c2ccc(F)cc2)c1` (stereo not given) the figure was 15.7% (active).
With `Cc1ccccc1OCC(=O)N(Cc1cccc(F)c1)C1CCS(=O)(=O)C1` (stereo not given) the figure was 0.66% (inactive); with `Cc1ccc(C)c(NC(=O)NNC(=O)c2ccc3ccccc3c2O)c1`, 12.9% (inactive).
Under `O=C(Cn1c(=O)n(Cc2ccco2)c(=O)c2ccccc21)NCC1CCCO1` (stereo not given) stands 5.16% (inactive); under `Cc1c(Cl)cccc1NC(=O)CCC(=O)N/N=C/c1ccco1`, 4.77% (inactive).
For the molecule `O=C(NCCOc1ccccc1)N1[C@H]2CC[C@@H]1C=C(c1ccc(F)cc1OCc1ccccc1)C2`, the activation was -2.49% (inactive).
Turning to `Cc1nc(N)sc1-c1ccccc1`, the activation is 16.2% (active).
On to `O=C(c1ccc(C(F)(F)F)cc1)C1CCCN(C(=O)c2csnn2)C1` (stereo not given), for which the activation was 5.9% (inactive).
With `CCOC(=O)C1=C(c2ccccc2)O/C(=C(/C(=O)OC)C(F)(F)F)S1` the figure was -8.8% (inactive).
Under `COc1ccc(NC(=O)CCCC2CCCCC2)c(OC)c1` stands 21.1% (active).
In the case of `Cc1ccc(C(=O)C(C)OC(=O)Cc2n[nH]c(=O)c3ccccc23)cc1C` (stereo not given), the activation was -4.11% (inactive).
With `Cc1ccc(NC(=O)c2cnc(SCC(=O)NCC3CCCO3)n(C)c2=O)cc1` (stereo not given) the figure was 21.4% (inactive); with `C[n+]1cccc(C(=O)O)c1`, -3.7% (inactive); with `CC(C)CCN1C(=O)c2ccc(C(=O)Nc3cccc(S(N)(=O)=O)c3)cc2C1=O`, 23.1% (active).
Under `CC1(C(=O)NCc2ccc3c(c2)OCO3)CCN1C(=O)Cc1cccs1` (stereo not given) stands 3.27% (inactive); under `COCCCNC(=O)Cn1cc(/C=C(\C#N)C(=O)N2CCN(c3ccccc3)CC2)c2ccccc21`, 6.26% (inactive); under `N/C(=N\OC(=O)CCc1ccccc1)c1cccnc1`, 24.5% (active).
In the case of `CCn1c(SCC(=O)NC2CC2)nnc1-c1ccccn1`, the activation was -4.53% (inactive).
For `O=C(C(NS(=O)(=O)c1cccc2nsnc12)c1ccccc1)N1CCN(c2ccccn2)CC1` (stereo not given), the activation is -11.9% (inactive).
Regarding `Cc1nc2sc(C(c3ccco3)N3CCC4(CC3)OCCO4)c(O)n2n1` (stereo not given), the activation is 5.78% (inactive).
On to `O=C(Nc1nnc(C2CC2)s1)c1ccccn1`, for which the activation is 28.3% (active).
Under `CN=C(NC#N)NCCSCc1nc[nH]c1C` stands -5.15% (inactive); under `COc1ccc(NC(=O)CCn2ccnc2)c(OC)c1`, -8.61% (inactive); under `COCc1c(C(=O)OCc2c(C)noc2C)oc2ccccc12`, -3.78% (inactive).
As for `CCOC(=O)c1cnc2ccc(F)cc2c1Nc1ccc2c(c1)OCCO2`, the activation is 27.1% (active).
As to `Cc1ccc(C2=CSC3=NS(=O)(=O)CCN23)cc1C`, the activation is 5.85% (inactive).
Take `O=C(CCNC(=O)c1ccccc1Cl)NN=Cc1ccco1`: the activation is 3.05% (inactive).
Under `COc1ccc(CCNC(=O)COC(=O)c2ncc(Cl)c(Cl)c2Cl)cc1OC` stands 0.15% (inactive); under `CC(C)(C(=O)N1CCC1(C)C(=O)NS(=O)(=O)c1ccc(Br)cc1)c1ccccc1` (stereo not given), 1.17% (inactive); under `O=C(c1ccc(S(=O)(=O)NCc2ccco2)cc1)N1CCN(c2ccccc2)CC1`, 18.3% (inactive).
Under `CC1=NN(C(=O)CCc2ccccc2O)C(O)(C(F)(F)F)C1` (stereo not given) stands 5.29% (inactive); under `CCN(CC)c1ccc(C(=O)OCC(=O)c2ccco2)cc1`, -1.72% (inactive); under `Cn1cnc2c1c(=O)n(Cc1ccccc1C#N)c(=O)n2C`, 1.16% (inactive).
As to `CC1CN(CCCOc2ccccc2-c2ccccc2)CC(C)O1` (stereo not given), the activation was -4.17% (inactive).

The values above are taken from PubChem BioAssay AID624126 (The Scripps Research Institute Molecular Screening Center, 2012).
